High-throughput results as filed in PubChem BioAssay.
LmPK inhibitor – blocks Leishmania mexicana pyruvate kinase activity; purified LmPK, Kinase-Glo ATP luminescence, 1 h; Q27686; actives 0.37% (n = 290,000); Potency, µM (series often up to 57.5 µM), usual class: inhibitors
Target sequence (Q27686 whole entry, looked up): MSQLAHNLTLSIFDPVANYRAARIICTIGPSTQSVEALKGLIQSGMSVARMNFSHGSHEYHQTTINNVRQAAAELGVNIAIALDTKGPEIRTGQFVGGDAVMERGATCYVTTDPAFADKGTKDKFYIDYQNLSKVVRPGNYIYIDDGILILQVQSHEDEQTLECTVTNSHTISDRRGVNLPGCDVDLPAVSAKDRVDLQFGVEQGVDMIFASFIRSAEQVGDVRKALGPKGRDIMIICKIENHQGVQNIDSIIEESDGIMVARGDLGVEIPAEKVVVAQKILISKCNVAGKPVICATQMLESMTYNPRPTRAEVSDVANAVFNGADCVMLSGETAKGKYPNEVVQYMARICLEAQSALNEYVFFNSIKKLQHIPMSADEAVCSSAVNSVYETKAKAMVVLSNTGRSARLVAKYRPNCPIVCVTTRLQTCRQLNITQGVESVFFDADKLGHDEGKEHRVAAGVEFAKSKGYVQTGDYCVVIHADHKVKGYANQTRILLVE
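Screened at intermediate enzyme activity to detect both inhibitors and activators: LmPK at 0.1 nM, with a 0.5 nM enzyme column as activation reference. PEP 0.5 mM, ADP 0.1 mM; ATP detected by luminescence after 1 h.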
Shiga toxin inh – Shiga toxin inhibition | Vero cells, Shiga toxin protein synthesis inhibition reporter | inhibition, % at 38.7 µM | actives 9.2% (n = 290,000) | AID 2315; in the data active = inhibition mostly above about 28%, no sharp cut-off; inactive = mostly below about 43%
Pf growth 96h – P. falciparum growth inhibition at 96 hour, primary screen for plastid delayed-death inhibitors; P. falciparum luciferase reporter growth, 96 h; Potency, µM (series often up to 28.7 µM), most hits filed as inhibitors; actives 6.9% (n = 320,000)
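Parasite growth measured via integrated firefly luciferase reporter in P. falciparum. Infected erythrocytes at 2% hematocrit, 0.05% parasitemia final were treated 96 hours at 37 C under 5% CO2, and luminescence was read.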
Pf growth 48h – P. falciparum growth inhibition at 48 hours (one generation) | P. falciparum luciferase growth in erythrocytes, 48 h | Potency, µM (doses to about 28.7 µM), usual class: inhibitors | actives 5.9% (n = 310,000) | AID 504832
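Erythrocytes infected with P. falciparum carrying an integrated firefly luciferase reporter (2% hematocrit, 0.1% parasitemia final) were exposed to compounds in RPMI 1640 with 0.5% Albumax at 37 C, 5% CO2. Growth inhibition was scored as reduced luminescence.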
CHX counter – counter-screen for Shiga toxin inhibitors: cycloheximide protein synthesis inhibition. actives 12% (n = 300,000). max response, %. AID 2314. cell reporter, cycloheximide protein synthesis inhibition counterscreen; in the data active = max response mostly above about 13%, no sharp cut-off; inactive = mostly below about 14%; also: read at 38.3 µM for the half of the compounds with a filed dose
Of the large screens only hits and unclear results are named; the others gave an inactive call. Shown are actives, neighbours in structure and some others; about 22% of the full set was active somewhere. Unless noted, calls follow the shape of the dose curve; as a rule, active = well fitted inhibition curve with a large enough effect; inconclusive = small, poorly fitted or top-dose-only effect, or another doubt; inactive = no such curve, though single readings can be large or run the other way.

CCN(CC)CCCNC(=O)CN1C(=O)CSc2ccc(S(=O)(=O)N3CCOCC3)cc21	Pf growth 96h inconclusive
Cc1cc(NC(=O)NC(=O)c2ccccc2)no1	Shiga toxin inh 38, Pf growth 96h inconclusive, CHX counter 20
CC(Oc1ccccc1F)C(=O)NNC(=O)CCNC(=O)c1ccccc1Cl (stereo not given)	none
COCCNC(=O)c1ccc2c(c1)ncn2-c1ccc(F)c(F)c1	CHX counter 17
CN(C)S(=O)(=O)c1ccc(Cl)c(NC(=O)CSc2nc3c(cc2C#N)C(=O)CC(C)(C)C3)c1	Pf growth 96h inconclusive, Pf growth 48h inconclusive
Cc1ccc(-c2noc(CCC(=O)NC3CCCC3)n2)cc1	Pf growth 96h inconclusive
Fc1ccc(-c2ccnc3nc(N4CCOCC4)nn23)cc1	Pf growth 96h inconclusive
OCCNc1nc(SCc2ccccc2)nc2sc3c(c12)CCC3	Pf growth 96h inconclusive, Pf growth 48h inconclusive
COc1ccc(/C=N/Nc2ncnc(Cl)c2N)cc1OC	CHX counter 13.9
CC1CCN(C(=O)c2cc3nc(-c4ccccc4)cc(-c4ccccc4)n3n2)CC1	Pf growth 96h 6.57µM (no result: Pf growth 48h)
COc1ccc(-n2c(N)c(C(=O)NCc3ccco3)sc2=S)cc1	Pf growth 96h inconclusive, Pf growth 48h inconclusive
CCOC(=O)c1ccc(NCc2ccc(N(C)C)cc2)cc1	Pf growth 96h inconclusive
Cc1cc2cc(CN(Cc3nnnn3C3CCCCC3)CC3CCCO3)c(=O)[nH]c2cc1C (stereo not given)	Pf growth 48h 8.3µM
N#Cc1ccccc1NC(=O)COC(=O)CSc1nc2ccccc2o1	Pf growth 96h 1.04µM
CCN(CC)C(=O)c1ccc(COc2ccccc2Cl)o1	Pf growth 96h inconclusive, CHX counter 21
COc1ccc(C(CNC(=O)c2cccc(S(=O)(=O)N3CCCCC3)c2)N2CCCC2)cc1 (stereo not given)	Pf growth 96h 10µM, Pf growth 48h inconclusive (no result: LmPK inhibitor, Shiga toxin inh, CHX counter)
C=CCNC(=O)/C(C#N)=C/c1c(N2CCN(c3cccc(Cl)c3)CC2)nc2c(C)cccn2c1=O	Pf growth 96h inconclusive, Pf growth 48h 8.3µM
O=C(CSc1nnc(-c2ccc(F)cc2)o1)Nc1ccc(S(=O)(=O)N2CCCC2)cc1	Pf growth 48h inconclusive, CHX counter 20
Cc1ccc(SCC(=O)NC(=O)Nc2ccc3c(c2)OCCO3)cc1C	none
CC1CCCC(C)N1C(=O)Cn1c(SCC(=O)Nc2ccc3c(c2)OCO3)nc2ccccc21 (stereo not given)	Pf growth 96h 13µM, Pf growth 48h inconclusive
N=C1S/C(=C\c2ccco2)C(=O)N1c1ccc2c(c1)OCO2	Shiga toxin inh 74.1, Pf growth 96h inconclusive, Pf growth 48h inconclusive, CHX counter 32.6
COC(=O)c1sc(-c2ccccc2)cc1NC(=O)C1CC1	Pf growth 48h inconclusive
COc1ccc(Cl)cc1N1C(=NC(=O)C2CCCO2)SC2CS(=O)(=O)CC21 (stereo not given)	none
Cc1ccc(NC(=O)c2ccc(C(C)(C)C)cc2)cc1-n1cnnn1	none
Cc1ccc(C)n1-c1ccccc1N	CHX counter 23.9
Cc1csc(NC(=O)CCn2c(=O)sc3ccccc32)n1	none (no result: Pf growth 48h)
C/C(=N\NC(=O)c1[nH]c2c([N+](=O)[O-])cc(C)cc2c1-c1ccccc1)c1cccnc1	Pf growth 48h inconclusive
O=C(N1CCCC1)N1CCN(c2ncnc3c(-c4ccc(Cl)cc4)nsc23)CC1	Shiga toxin inh 97, Pf growth 96h 1.9µM, CHX counter 34
CCOc1cc(C(=O)Nc2cc(C)on2)cc(OCC)c1OCC	Pf growth 48h inconclusive (no result: Pf growth 96h)
COc1ccc(C(=O)C2CCCN(C(=O)COc3ccc(C(C)=O)cc3)C2)cc1F (stereo not given)	Pf growth 96h 11.7µM
Nc1nnc(SCC(=O)Nc2cccc(S(N)(=O)=O)c2)s1	none
CCN(CC)CCOC(=O)c1c(C)oc2ccc(OC)cc12	Shiga toxin inh 61.4
Nc1c2c(nn1-c1ccc(F)cc1)CSC2	none
CC(C)=CC(=O)Nc1nnc(-c2ccccc2C)s1	Shiga toxin inh 77, CHX counter 28
COc1ccccc1C(=O)NNC(=O)c1ccc(C)cc1	CHX counter 20.4
CC(C)(C)n1nnnc1C(c1ccncc1)N(Cc1ccccc1)Cc1ccco1 (stereo not given)	Pf growth 48h 13µM (no result: Pf growth 96h)
Cc1ccc(-n2c(-c3ccncc3)n[nH]c2=S)c(C)c1	Pf growth 48h inconclusive
COc1ccc(N2C3=C(CC4=C2CCCC4=O)C(=O)CCC3)cc1	Pf growth 96h 11.7µM, Pf growth 48h inconclusive
COc1ccc(F)c(CN2CCC(CO)(Cc3cccc(C(F)(F)F)c3)CC2)c1	Pf growth 48h inconclusive
Cc1cc(C)n(C(=O)CSc2nc3ccccc3o2)n1	Pf growth 96h inconclusive, CHX counter 17.9
Cc1ccc(NCc2cccnc2)cc1	none (no result: Pf growth 48h)
COc1cc(OC)cc(C(=O)NCCNC(=O)c2ccccn2)c1	none
Cn1c(SCC(=O)Nc2nccs2)nnc1-c1ccc(S(=O)(=O)N2CCCC2)cc1	Pf growth 96h 6.6µM (no result: Pf growth 48h)
Cc1ccc2nc3sc(C(=O)NCc4ccco4)c(N)c3cc2c1	Shiga toxin inh 68, CHX counter 23
COc1ccccc1C(=O)NCCSCc1ccccc1Cl	Pf growth 96h 2.94µM, Pf growth 48h 7.38µM
Cc1ccc(S(=O)(=O)NNc2ccccc2)c(C)c1	none
CC(C)N1CC(C(=O)Nc2cccc([N+](=O)[O-])c2)CC1=O (stereo not given)	none (no result: Shiga toxin inh)
CCCCCCN(C(=O)CCCCCN1C(=O)NC(c2ccc(C(C)(C)C)cc2)C(C(=O)OCc2ccccc2)=C1C)C(C(=O)NCCCC)c1ccc(OCC(=O)OC)c(C(=O)OC)c1 (stereo not given)	Pf growth 96h 2.08µM, Pf growth 48h 2.08µM
CCN1CCN(C(=O)C2CCN(S(=O)(=O)c3ccc4c(c3)NC(=O)C(C)S4)CC2)CC1 (stereo not given)	Pf growth 96h 2.9µM, Pf growth 48h inconclusive
Cn1c(=O)n(CC(=O)N2CCN(c3nnc(-c4ccccc4)c4ccccc34)CC2)c2ccccc21	Pf growth 96h 13.1µM
CC(C)(C)c1ccccc1NC(=O)c1ccc(-n2cncn2)c([N+](=O)[O-])c1	none (no result: LmPK inhibitor, Shiga toxin inh, CHX counter)
COc1cc(C)c(CNc2ccc(OC)c(OC)c2)cc1C	Shiga toxin inh 76, Pf growth 48h 9.3µM, CHX counter 14 (no result: Pf growth 96h)
CCCC(=O)Nc1ccccc1NC(=O)c1ccc2c(c1)OCO2	none
COc1ccc(-c2cn[nH]c2-c2ccc(OCC(=O)NN)cc2O)cc1OC	Pf growth 96h inconclusive, Pf growth 48h inconclusive
O=C(Nc1ncc(Cc2ccccc2)s1)C1CCCO1 (stereo not given)	Shiga toxin inh 63, CHX counter 34
Oc1ccc(Br)cc1-c1cc(-c2ccco2)[nH]n1	Pf growth 48h 11.7µM (no result: Pf growth 96h)
CCCCNC(=O)c1onc(CSc2ccncc2)c1C(=O)NCCCC	Pf growth 48h inconclusive
C/C(CC(=O)Nc1ccc2c(c1)OCCO2)=N\NC(=O)c1ccccc1F	Shiga toxin inh 79, CHX counter 30
